Rows were chosen to be rich in hits. Some 2.8% of all compounds tested hit in one or more screens of this group.
Fam108B counter: counter-screen for RBBP9 inhibitors: inhibitors of mouse Fam108B; hit rate 0.33% among 300,000; inhibition, % at 9.51 µM; AID 1947; recombinant Fam108B, FP-Rh probe fluorescence polarization;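 active = inhibition above the screen mean inhibition plus 3 SD, computed separately per campaign, cut at about 18% in these data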;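 also: inhibitors lower polarization as less probe binds the enzyme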
PAFAH1B3 FP inh: inhibitors of human PAFAH1B3 | Q15102 | recombinant PAFAH1B3, FP-rhodamine probe, fluorescence polarization | inhibition, % at 3.39 µM | hit rate 0.28% among 340,000;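 active = inhibition above the screen-wide average of all tested compounds plus 3 SD, cut at about 25% in these data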
PAFAH2 FP inh: inhibitors of human PAFAH2 | inhibition, % at 3.39 µM | Q99487 | recombinant PAFAH2, FP-rhodamine activity probe, fluorescence polarization | hit rate 0.99% among 340,000 | AID 492956;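 active = inhibition above the mean over all tested compounds plus 3 SD, cut at about 30% in these data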;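 also: inhibitors block probe labeling of enzyme so polarization drops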
PAFAH1B2 inh: PAFAH1B2 (human) inhibition. P68402. recombinant PAFAH1B2, FP-rhodamine activity probe, fluorescence polarization. inhibition, % at 3.39 µM. hit rate 1.2% among 340,000. AID 492953;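 active = inhibition above the mean of all tested compounds plus 3 SD, cut at about 24% in these data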
pPAFAH inh: pPAFAH (human) enzyme inhibition; recombinant pPAFAH, FP-rhodamine probe fluorescence polarization; inhibition, % at 3.39 µM; hit rate 1.5% among 330,000;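 active = inhibition above the mean inhibition across the screen plus 3 SD, cut at about 25% in these data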;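 also: inhibitors block binding of the rhodamine activity-based probe so polarization drops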
Target sequence (Q13093 whole entry, looked up): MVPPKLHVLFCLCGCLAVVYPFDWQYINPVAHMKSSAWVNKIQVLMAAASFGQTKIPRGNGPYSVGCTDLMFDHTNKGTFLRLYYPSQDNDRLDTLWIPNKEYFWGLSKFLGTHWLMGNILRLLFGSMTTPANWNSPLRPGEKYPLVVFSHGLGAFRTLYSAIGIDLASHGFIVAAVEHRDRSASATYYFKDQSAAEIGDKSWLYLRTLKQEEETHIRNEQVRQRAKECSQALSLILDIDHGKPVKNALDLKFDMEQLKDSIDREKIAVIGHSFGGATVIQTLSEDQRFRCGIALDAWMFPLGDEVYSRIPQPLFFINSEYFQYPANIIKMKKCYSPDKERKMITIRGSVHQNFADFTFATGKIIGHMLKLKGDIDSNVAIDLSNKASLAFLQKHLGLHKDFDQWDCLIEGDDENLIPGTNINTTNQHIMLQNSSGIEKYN
PME-1 primary: PME-1 (human) inhibition. inhibition, % at 5.9 µM. Q9Y570. hit rate 0.53% among 320,000. recombinant PME-1, FP-Rh probe fluorescence polarization;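 active = inhibition above the campaign mean of all compounds plus 3 SD, cut at about 26% in these data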;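 also: competitive labeling of PME-1 active site by serine hydrolase directed probe; inhibitors block probe labeling so polarization falls and inhibition rises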
Numbers stand for hits; n = inactive; x = no result given.

SMILES | Fam108B counter | PAFAH1B3 FP inh | PAFAH2 FP inh | PAFAH1B2 inh | pPAFAH inh | PME-1 primary
C/C=C/c1ccc(OCC(=O)Nc2cc(Cl)ccc2-n2cncn2)c(OC)c1 | n | n | n | n | n | n
CCN1CCN(c2ccc(NC(=O)c3cc(S(=O)(=O)N4CCCC4)ccc3Cl)cc2)CC1 | x | n | n | n | n | n
Cc1cc(CN2CCN(CC(=O)Nc3cc(Cl)ccc3-n3cncn3)CC2)no1 | x | n | n | n | x | x
COc1ccc(CNC(=O)COc2ccc(S(=O)(=O)N3CCCCC3)cc2)cc1 | n | n | n | n | 28 | n
CCOc1ccc(N(CC)C(=O)COc2cc(=O)n(CC)c3ccccc23)cc1 | n | n | n | n | n | n
Cc1ccccc1NC(=O)CSc1ccsc1[N+](=O)[O-] | n | n | n | n | 27.0 | n
CC(C)=CCC/C(C)=C/CNC(=O)C[C@H]1C[C@H](C(=O)N2CCOCC2)[C@@]2(C)c3[nH]c4cc(-c5ccco5)ccc4c3CCN2C1=O | x | n | n | n | 24.8 | x
O=C(NCc1cccc(OC(F)(F)F)c1)c1ccc2c(c1)S(=O)(=O)c1cc(Cl)ccc1C2=O | x | n | n | n | n | x
O=C1NC(c2cccc(Br)c2)=N/C1=C\c1ccco1 | n | n | n | n | 31 | n
COc1ccc(CCCNC(=O)C2CCC(=O)N(CCc3cccc(F)c3)C2)cc1 (centres undefined) | n | n | n | n | n | n
O=c1oc(-c2ccccc2[N+](=O)[O-])nc2ccccc12 | n | n | 45 | n | n | n
CC(C)(C)N=Cc1c(O)ccc2oc3c(c12)CCCC3 | n | n | n | n | n | n
O=C(O)c1ccc(N2N=C(c3ccccc3)CC2c2ccccc2)cc1 (centres undefined) | n | n | n | n | 32.1 | n
O=C(CN1CCSC1=O)N1CCN(S(=O)(=O)c2ccccc2)CC1 | x | n | n | n | n | n
CN=c1sc(C(=O)Nc2ccccc2)c(C)n1C | n | n | n | n | n | n
COc1cccc2c1C(=O)c1c(O)c3c(c(O)c1C2=O)CC(O)(C(C)=O)CC3OC1CC(N(C)C)C(O)C(C)O1 (centres undefined) | x | 45.9 | 61.8 | 58.9 | x | x
CCCS(=O)(=O)c1c(S(=O)(=O)CCC)c2c3ccccc3ccn2c1C(N)=O | n | n | n | n | n | n
CCN(CC(=O)Nc1cccc(S(=O)(=O)N(C)c2ccccc2)c1)Cc1cccs1 | x | n | n | n | n | n
O=C(O)c1cccc(CSc2nc(-c3ccccc3)cc(C(F)(F)F)n2)c1 | n | n | n | n | 25.6 | n
CCN(CC)c1ccc(/C=N/NC(=O)c2nnn(-c3nonc3N)c2C(C)C)c(O)c1 | n | n | n | n | 27.8 | n
Cc1cccc(C2c3[nH]c4ccccc4c3CCN2C(=O)Cc2n[nH]c(C)n2)n1 (centres undefined) | n | n | n | n | n | n
COc1ccc(/C=N/NC(=O)c2cc3cc(OC)c(OC)cc3[nH]2)cc1 | n | n | n | n | n | 27
CCOC(=O)c1c(NC(=O)C(C)Sc2cccc[n+]2[O-])sc2c1CCN(Cc1ccccc1)C2 (centres undefined) | n | n | n | n | 33.3 | n
Cc1cc(OCC(=O)OCC(=O)Nc2cc(S(=O)(=O)N3CCOCC3)ccc2Cl)ccc1Cl | x | n | n | n | n | x
COc1ccc(-n2ncc3c2CC(C)(C)CC3NC(=O)CCN2CCCCC2=O)cc1 (centres undefined) | n | n | n | n | n | n
SMILES | Fam108B counter | PAFAH1B3 FP inh | PAFAH2 FP inh | PAFAH1B2 inh | pPAFAH inh | PME-1 primary
Cc1c(Cl)cccc1NC(=S)C(=C([O-])c1ccc(Cl)s1)[n+]1ccccc1 | x | n | n | n | x | x
O=C(CCS(=O)(=O)c1ccc(Br)cc1)NCCC1=CCCCC1 | n | n | n | 26 | n | n
CCOc1cccc(CNc2ccc(O)cc2)c1OCc1ccc(Cl)cc1Cl | n | n | n | n | 31.2 | n
Cc1nnc(-c2ccc(Oc3ccc(Br)cc3)c([N+](=O)[O-])c2)o1 | n | n | n | n | n | n
CC1=C(C(=O)OCc2ccccc2)C(c2ccccc2Br)NC(=O)N1 (centres undefined) | n | n | n | n | n | n
O=C(OCc1c(-c2ccccc2)ncc2ccccc12)c1ccco1 | x | n | n | n | 31.6 | x
O=C(Cc1ccc(NS(=O)(=O)c2cccc(C(F)(F)F)c2)cc1)NCCN1CCOCC1 | n | n | n | n | n | n
O=C(NCc1csc(-c2cccs2)n1)C1CCCCC1 | n | n | n | n | n | n
Cc1ccc(C(=O)N[C@H](C(=O)Nc2ccc(N3CCOCC3)cc2)C(C)C)cc1 | x | n | n | n | x | x
O=C(COc1ccccc1)N1CCN(S(=O)(=O)c2ccc(Cl)cc2)CC1 | n | n | n | 31 | n | n
O=C(c1sc2ccccc2c1Cl)N1CCN(c2ccc(F)cc2)CC1 | n | n | n | n | n | n
O=C1c2cccc3c([N+](=O)[O-])ccc(c23)C(=O)N1c1ccc(Cl)cn1 | n | 34 | n | n | n | 28
CCOC(=O)N1CC=C2C(C#N)=C(N)C(C#N)(C#N)[C@H](c3cccs3)C2C1 (some centres undefined) | n | n | n | n | n | 31.5
C/C(=N\Nc1nc2ccccc2s1)c1ccc(Br)s1 | n | n | n | n | n | 51
COc1cc(C)ccc1Oc1ccc([N+](=O)[O-])cc1 | x | n | n | n | x | x
CN1CCN(C2=C(Cl)C(=O)C(c3cnc(N4CCCCC4)s3)=C(Cl)C2=O)CC1 | n | n | n | n | 41 | n
O=C(Nc1c(C(=O)N2CCOCC2)cnn1-c1ccccc1)c1ccc(F)cc1 | n | n | n | n | n | n
O=C(NNC(=O)c1ccccc1Cl)c1cccs1 | n | n | n | n | n | n
COc1ccc(C(=O)NC2CC3CCCC(C2)N3Cc2ccccc2)cc1OC (centres undefined) | n | n | n | n | n | n
Cc1ccc(C(C[N+](=O)[O-])c2c(-c3ccccc3O)[nH][nH]c2=O)cc1 (centres undefined) | n | n | n | 25.2 | n | n
COCCCNC(=O)CSc1ccsc1[N+](=O)[O-] | n | n | n | n | n | n
